Test systems include SK-MEL-2 melanoma; EKVX NSCLC; SN12C renal; UO-31 renal; TK-10 renal; ACHN renal; CAKI-1 renal; A498 renal; CCRF-CEM leukemia; MOLT-4 leukemia; SR leukemia; RPMI-8226 leukemia; OVCAR-8 ovarian; OVCAR-5 ovarian; OVCAR-4 ovarian; SK-OV-3 ovarian; IGROV1 ovarian; OVCAR-3 ovarian; HS 578T breast; NCI/ADR-RES ovarian.
Common to all, as to test: NCI-60 one-dose screen, 48 h (100 = growth as untreated, 0 = no growth, -100 = all killed)
Details in all cases: 10 µM unless noted

From PubChem BioAssay (NCI) come the findings set out here.

The panel holds about 83,000 compounds, 20% with a hit somewhere; the sample as a whole holds those more often.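 Plates (96-well) were seeded with cells, treated with compound at one concentration, and incubated for 48 hours before percent growth was determined.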 Unmarked numbers belong to inactive results. The source made the active and inactive calls. The calls were made as follows: active = growth percent below 10; inactive = the rest.

With `C#CCOC(=O)/C=C/c1cn(-c2ccccc2)nc1-c1ccc(OC)cc1`, the growth was 90.4% in the assay with SK-MEL-2 melanoma; 93.4% in the assay on EKVX NSCLC; 77.3% in the assay on SN12C renal; 54% with UO-31 renal; 91.6% in the assay with TK-10 renal; 77% with ACHN renal. The growth was 67.6% in the assay with CAKI-1 renal; 81.7% with A498 renal; 97.5% in the assay with CCRF-CEM leukemia; 75.8% in the assay on MOLT-4 leukemia; 83.2% in the assay on SR leukemia; 105% with RPMI-8226 leukemia. The growth is 78.5% in the assay on OVCAR-8 ovarian; 91% with OVCAR-5 ovarian; 90.7% in the assay with OVCAR-4 ovarian; 89.3% in the assay on SK-OV-3 ovarian; 74% with IGROV1 ovarian; 103% with OVCAR-3 ovarian. The results for the growth with HS 578T breast and in the assay on NCI/ADR-RES ovarian were 76.9% and 98.4%, respectively.

Take `N#Cc1c(-c2ccccc2)cc(-c2ccc(Nc3nc(Nc4ccc(Cl)cc4)nc(Nc4ccc(Cl)cc4)n3)cc2)nc1N`: the growth in the assay with SK-MEL-2 melanoma was 34%; with EKVX NSCLC, 9.99% (active); in the assay on SN12C renal, 50.2%; with UO-31 renal it was -82.4% (active); with TK-10 renal it was -60.1% (active); in the assay with ACHN renal, -32.5% (active). Besides, the growth in the assay with CAKI-1 renal was 20.1%; in the assay with A498 renal, 81.8%; with CCRF-CEM leukemia, 4.06% (active); with MOLT-4 leukemia it was 4.72% (active); with SR leukemia, -30.8% (active); in the assay on RPMI-8226 leukemia it was -45.4% (active). For the same compound, the growth is 32.6% in the assay with OVCAR-8 ovarian; 63.2% in the assay with OVCAR-5 ovarian; -15.2% (active) with OVCAR-4 ovarian; 110% in the assay with SK-OV-3 ovarian; -8.08% (active) with IGROV1 ovarian; -54% (active) in the assay on OVCAR-3 ovarian. Besides, the growth was 14.4% in the assay on HS 578T breast and 53.2% in the assay on NCI/ADR-RES ovarian.

Regarding `N#Cc1nc(-c2ccccc2)oc1S(=O)(=O)N1CCN(c2ccccc2)CC1`, the growth in the assay with SK-MEL-2 melanoma is 84.4%; in the assay with EKVX NSCLC, 116%; with SN12C renal, 88%; with UO-31 renal it was 84.5%; in the assay on TK-10 renal, 104%; in the assay on ACHN renal, 102%. Besides, the growth with CAKI-1 renal is 109%; in the assay with A498 renal it was 95.1%; in the assay with CCRF-CEM leukemia it was 2.42% (active); in the assay on MOLT-4 leukemia, 12.2%; with SR leukemia, 14.7%; in the assay with RPMI-8226 leukemia, 63.4%. Besides, the growth is 81.3% in the assay with OVCAR-8 ovarian; 112% in the assay with OVCAR-5 ovarian; 99.5% in the assay on OVCAR-4 ovarian; 105% with SK-OV-3 ovarian; 78.9% in the assay with IGROV1 ovarian; 111% with OVCAR-3 ovarian. The growth is 102% in the assay on HS 578T breast and 97.5% in the assay on NCI/ADR-RES ovarian.

On to `CCC(C)N(CCNc1cc(OC)cc2cccnc12)CC(C)C` (stereo not given), for which the growth in the assay on SK-MEL-2 melanoma is 110%; with EKVX NSCLC, 95.5%; in the assay on SN12C renal, 101%; with UO-31 renal, 67.2%; in the assay with TK-10 renal, 101%; in the assay on ACHN renal, 85.6%. Moreover, the growth with CAKI-1 renal is 94.1%; in the assay with A498 renal, 92.8%; with CCRF-CEM leukemia, 90.9%; in the assay on MOLT-4 leukemia, 87.4%; in the assay on SR leukemia, 85.4%; in the assay with RPMI-8226 leukemia it was 70.3%. Also, the growth with OVCAR-8 ovarian is 90.9%; with OVCAR-5 ovarian, 99.6%; with OVCAR-4 ovarian, 16.4%; in the assay with SK-OV-3 ovarian it was 95.1%; in the assay on IGROV1 ovarian, 53.6%; with OVCAR-3 ovarian it was 65.2%. Also, the growth in the assay on HS 578T breast is 110%; with NCI/ADR-RES ovarian it was 83.5%.

With `COc1ccc(CNc2c3ccccc3nc3ccccc23)cc1`, the growth is 60.1% in the assay on SK-MEL-2 melanoma; 49.7% in the assay on EKVX NSCLC; 32.2% in the assay on SN12C renal; 22.1% with UO-31 renal; 49.5% in the assay on TK-10 renal; 18.8% in the assay on ACHN renal. Also, the growth is 29.3% in the assay with CAKI-1 renal; 10% with A498 renal; 39% in the assay with CCRF-CEM leukemia; 9.38% (active) with MOLT-4 leukemia; 6.96% (active) in the assay on SR leukemia; 15.8% with RPMI-8226 leukemia. The growth was 27.7% with OVCAR-8 ovarian; 46.4% in the assay on OVCAR-5 ovarian; 40.3% in the assay on OVCAR-4 ovarian; 53.8% with SK-OV-3 ovarian; 27.2% in the assay on IGROV1 ovarian; 48.1% in the assay on OVCAR-3 ovarian. Moreover, the growth with HS 578T breast is 58%; in the assay with NCI/ADR-RES ovarian, 38.8%.

On to `CCN(CC)CCCCCNc1cc(OC(=O)c2ccc(Cl)cc2)cc2cccnc12`, for which the growth with SK-MEL-2 melanoma was 103%; with EKVX NSCLC, 104%; with SN12C renal, 96.8%; with UO-31 renal it was 94.7%; with TK-10 renal, 106%; in the assay on ACHN renal, 106%. Besides, the growth is 106% with CAKI-1 renal; 95.6% with A498 renal; 108% in the assay with CCRF-CEM leukemia; 72.6% in the assay with MOLT-4 leukemia; 75.3% in the assay on SR leukemia; 97.7% in the assay on RPMI-8226 leukemia. The growth with OVCAR-8 ovarian was 88.3%; in the assay with OVCAR-5 ovarian, 118%; with OVCAR-4 ovarian it was 39.9%; in the assay on SK-OV-3 ovarian, 119%; in the assay on IGROV1 ovarian it was 161%; with OVCAR-3 ovarian it was 78.7%. Further, the growth in the assay with HS 578T breast was 117%; with NCI/ADR-RES ovarian, 95.1%.

With `C1CN(SSN2CCOCC2)CCO1`, the growth in the assay with SK-MEL-2 melanoma was 63.1% [100 µM]; in the assay with EKVX NSCLC, 13.1% [100 µM]; in the assay on SN12C renal it was -74.7% [100 µM] (active); with UO-31 renal it was -37.5% [100 µM] (active); with TK-10 renal it was -72.8% [100 µM] (active); in the assay on ACHN renal, -70.1% [100 µM] (active). The growth is -48.4% [100 µM] (active) in the assay with CAKI-1 renal; 75.8% [100 µM] in the assay with A498 renal; 11.8% [100 µM] in the assay on CCRF-CEM leukemia; 50.4% [100 µM] in the assay with MOLT-4 leukemia; 13.3% [100 µM] with SR leukemia; 1.55% [100 µM] (active) in the assay with RPMI-8226 leukemia. Besides, the growth in the assay on OVCAR-8 ovarian was -25.2% [100 µM] (active); with OVCAR-5 ovarian, 35.8% [100 µM]; with OVCAR-4 ovarian, -51.7% [100 µM] (active); with SK-OV-3 ovarian it was 101% [100 µM]; in the assay on IGROV1 ovarian it was 54.8% [100 µM]; in the assay on OVCAR-3 ovarian, -82.2% [100 µM] (active). Moreover, the values for the growth in the assay with HS 578T breast and in the assay on NCI/ADR-RES ovarian were 41% [100 µM] and 2.69% [100 µM] (active), respectively.

In the case of `Cc1cc(=O)oc2cc(OCc3nn4c(Nc5nc6ccccc6s5)c(-c5ccccc5)nc4s3)ccc12`, the growth was 108% with SK-MEL-2 melanoma; 88.4% with EKVX NSCLC; 91.4% in the assay with SN12C renal; 83.6% in the assay on UO-31 renal; 128% in the assay on TK-10 renal; 100% with ACHN renal. The growth in the assay on CAKI-1 renal is 79.5%; in the assay with A498 renal it was 91.1%; in the assay with CCRF-CEM leukemia, 40.7%; in the assay with MOLT-4 leukemia, 97.5%; with SR leukemia it was 94.7%; in the assay on RPMI-8226 leukemia, 82.6%. Besides, the growth in the assay on OVCAR-8 ovarian is 80.4%; in the assay on OVCAR-5 ovarian, 97.5%; in the assay on OVCAR-4 ovarian it was 61.4%; in the assay on SK-OV-3 ovarian, 92%; with IGROV1 ovarian, 89.2%; in the assay on OVCAR-3 ovarian it was 95.3%. Moreover, the results for the growth with HS 578T breast and in the assay with NCI/ADR-RES ovarian were 78.1% and 84.6%, respectively.
